Assay [1] in a line: Quantitative High-Throughput drug screen in 47 multiple myeloma cell lines against the NCATS MIPE library collection: OCIMY5_PLB cell viability assay (AID 1918988). Also: nearly all actives have a fitted effect of over 65% in size. Also: potency is read from the fitted curve at half-maximal effect. In outline: (§1)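 500 cells/well per myeloma line exposed to pinned MIPE 4.0 compounds for 48 h at 37 °C, 5% CO2. Viability read as ATP by CellTiter-Glo luminescence, normalised to DMSO-only (100%) and media-only (0%) wells.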

Assay [2] can be described thus: Quantitative High-Throughput drug screen in 47 multiple myeloma cell lines against the NCATS MIPE library collection: OPM1_PLB cell viability assay (AID 1918989). Also: nearly all actives have a fitted effect of over 40% in size. Also: potency is read from the fitted curve at half-maximal effect. Summed up: as §1
Assay [3] is described as follows: Quantitative High-Throughput drug screen in 47 multiple myeloma cell lines against the NCATS MIPE library collection: XG1_PLB cell viability assay (AID 1919866). Also: nearly all actives have a fitted effect of over 35% in size. Also: potency is read from the fitted curve at half-maximal effect. Summed up: as §1
A short description of assay [4]: Quantitative High-Throughput drug screen in 47 multiple myeloma cell lines against the NCATS MIPE library collection: VP6_DJ cell viability assay (AID 1919867). Also: nearly all actives have a fitted effect of over 40% in size. Also: potency is read from the fitted curve at half-maximal effect. In outline: as §1
Assay [5] in a line: Quantitative High-Throughput drug screen in 47 multiple myeloma cell lines against the NCATS MIPE library collection: UTMC2_PLB cell viability assay (AID 1919868). Also: nearly all actives have a fitted effect of over 55% in size. Also: potency is read from the fitted curve at half-maximal effect. To be noted: CellTiter-Glo ATP luminescence, 48 h; viability (% of DMSO control): at 45.8 µM (top of the series). Summed up: as §1
Assay [6] is described as follows: Quantitative High-Throughput drug screen in 47 multiple myeloma cell lines against the NCATS MIPE library collection: PE2_PLB cell viability assay (AID 1919869). Also: nearly all actives have a fitted effect of over 35% in size. Also: potency is read from the fitted curve at half-maximal effect. In outline: as §1
The nature of assay [7]: Quantitative High-Throughput drug screen in 47 multiple myeloma cell lines against the NCATS MIPE library collection: PCM6_Riken cell viability assay (AID 1919870). Also: nearly all actives have a fitted effect of over 30% in size. Also: potency is read from the fitted curve at half-maximal effect. Summed up:
as §1

Assay [8] can be described thus: Quantitative High-Throughput drug screen in 47 multiple myeloma cell lines against the NCATS MIPE library collection: KMS11_JCRBsus cell viability assay (AID 1919873). Also: nearly all actives have a fitted effect of over 50% in size. Also: potency is read from the fitted curve at half-maximal effect. Summed up:
as §1

Assay [9] is described as follows: Quantitative High-Throughput drug screen in 47 multiple myeloma cell lines against the NCATS MIPE library collection: KMS28BM_JCRB cell viability assay (AID 1919874). Also: nearly all actives have a fitted effect of over 35% in size. Also: potency is read from the fitted curve at half-maximal effect. In outline: as §1
The nature of assay [10]: Quantitative High-Throughput drug screen in 47 multiple myeloma cell lines against the NCATS MIPE library collection: KMS34_JCRB cell viability assay (AID 1918985). Also: nearly all actives have a fitted effect of over 40% in size. Also: potency is read from the fitted curve at half-maximal effect. In outline: as §1
Assay [11] in a line: Quantitative High-Throughput drug screen in 47 multiple myeloma cell lines against the NCATS MIPE library collection: SKMM1_PLB cell viability assay (AID 1919863). Also: nearly all actives have a fitted effect of over 35% in size. Also: potency is read from the fitted curve at half-maximal effect. To be noted: SKMM1 myeloma viability, CellTiter-Glo ATP, 48 h; viability: active compounds read low. In outline: as §1
For orientation: Cellular ATP, detected with luciferase, serves as a proxy for viable cell number.

Assay [12] can be described thus: Quantitative High-Throughput drug screen in 47 multiple myeloma cell lines against the NCATS MIPE library collection: OPM2_DSMZ cell viability assay (AID 1919872). Also: nearly all actives have a fitted effect of over 30% in size. Also: potency is read from the fitted curve at half-maximal effect. In outline:
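Luminescent ATP measurement with CellTiter-Glo gives viability, scaled between DMSO-only wells (100%) and media-only wells (0%). Cells, 500 per well, faced library compounds for 48 hours at 37C.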

Assay [13] can be described thus: Quantitative High-Throughput drug screen in 47 multiple myeloma cell lines against the NCATS MIPE library collection: KMS28PE_JCRB cell viability assay (AID 1918983). Also: nearly all actives have a fitted effect of over 35% in size. Also: potency is read from the fitted curve at half-maximal effect. In outline:
as §1

Assay [14] addresses Cytochrome P450 2D6 (Homo sapiens) (UniProt P10635). Put plainly: qHTS for inhibitors of CYP2D6 against the NCATS DSHEA and TCM libraries (AID 1919972). Also: potency is read from the fitted curve at half-maximal effect. To be noted: CYP2D6 enzymatic inhibition, luminescence qHTS. Summed up:
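Luminescent P450-Glo read-out of CYP2D6 turnover of a luciferin substrate after NADPH-driven reaction of 30-45 min at room temperature. Compounds were first preincubated 15 min with enzyme at titrated concentrations; quinidine was the intraplate control.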
On the technique in general: In qHTS, concentration-response curves come from the screen itself.

The target of assay [15] is Cytochrome P450 2C19 (Homo sapiens) (UniProt P33261). Nature of the assay: qHTS for inhibitors of CYP2C19 against the NCATS DSHEA and TCM libraries (AID 1919974).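 Also: luminescence from luciferin released by CYP2C19 oxidation of a pro-luciferin substrate; potency is read from the fitted curve at half-maximal effect.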 The conditions noted are these: CYP2C19 enzyme inhibition, luminescence qHTS. In outline:
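Luminescent P450-Glo format: compounds preincubated 15 min with enzyme and luciferin substrate, reaction run 30-45 min after NADPH regeneration solution. Intraplate controls: ketoconazole for CYP3A4 and CYP2C19, sulfaphenazole for CYP2C9.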

The nature of assay [16]: KB-3-1 P-gp reporter qHTS against the NCATS DSHEA and TCM libraries (AID 1919975). Also: 0% is about no effect. Summed up: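 Cell viability by CellTiter-Glo luminescence following ~72 h compound exposure (concentration-response). Uses parental, non-P-gp-overexpressing KB-3-1 line, 500 cells/well in DMEM/10% FBS, attached ~4 h before dosing.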
The target of assay [17] is Cytochrome P450 1A2 (Homo sapiens) (UniProt P05177). Put plainly: qHTS for inhibitors of CYPIA2 against the NCATS DSHEA and TCM libraries (AID 1919976). Also: potency is read from the fitted curve at half-maximal effect. The conditions noted are these: recombinant CYP1A2 enzyme activity, luminescence. In outline:
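Human CYP1A2 with pro-luciferin substrate (typically 100 mM KPO4), 15 min preincubation with compound, then 1x NADPH regeneration for 30-45 min at room temperature in the dark. Luciferin quantified by luciferase luminescence; furafylline intraplate control.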

Assay [18] is described as follows: KB-8-5-11 P-gp reporter qHTS against the NCATS DSHEA and TCM libraries (AID 1919977). Also: 0% is about no effect. Summed up:
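CellTiter-Glo luminescence measured viability after ~72 h exposure (37C, 5% CO2) of KB-8-5-11 cervical adenocarcinoma cells overexpressing P-gp. Colchicine was omitted during assay. Substances were tested as titrations.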

Assay [19] is described as follows: qHTS Counterscreen for compound interference against the NCATS DSHEA and TCM libraries (AID 1919978).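 Also: compounds preincubated with 1 µM D-luciferin or buffer before detection reagent; % of control where 0% means no effect.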 The conditions noted are these: firefly luciferase detection reagent interference, luminescence. Summed up:
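With 1 uM D-luciferin or phosphate buffer only, compounds at final 19.5 nM–39.8 uM were incubated for 15 min at room temperature. Luciferase detection reagent was then added, and luminescence was measured after a further 30 min at room temperature.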

A short description of assay [20]: Dual reporter qHTS for agonist of Pregnane X Receptor (hPXR) against the NCATS DSHEA and TCM libraries: Fluorescence readout (AID 1920058). Also: 0% is about no effect. In outline:
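hPXR-Luc HepG2 cells, 2000/well in charcoal-stripped serum, attached 5 h, dosed for ~24 h at 37 °C. Fluorescence read is CellTiter-Fluor viability (Ex/Em 405/540 nm); rifampicin positive, tetraoctyl ammonium bromide (92 µM) cytotoxicity controls.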

Values without a mark were called inactive. Results filed as inconclusive are left out. Active and inactive are the calls of the source. Calls follow the shape of the dose curve; as a rule, active = well fitted curve in the direction sought with a large enough effect; inconclusive = small, poorly fitted or top-dose-only effect, or another doubt; inactive = no such curve, though single readings can be large; an effect the other way counts as inactive or inconclusive.

Cytochrome P450 2C19 (Homo sapiens), sequence (P33261 whole entry, looked up): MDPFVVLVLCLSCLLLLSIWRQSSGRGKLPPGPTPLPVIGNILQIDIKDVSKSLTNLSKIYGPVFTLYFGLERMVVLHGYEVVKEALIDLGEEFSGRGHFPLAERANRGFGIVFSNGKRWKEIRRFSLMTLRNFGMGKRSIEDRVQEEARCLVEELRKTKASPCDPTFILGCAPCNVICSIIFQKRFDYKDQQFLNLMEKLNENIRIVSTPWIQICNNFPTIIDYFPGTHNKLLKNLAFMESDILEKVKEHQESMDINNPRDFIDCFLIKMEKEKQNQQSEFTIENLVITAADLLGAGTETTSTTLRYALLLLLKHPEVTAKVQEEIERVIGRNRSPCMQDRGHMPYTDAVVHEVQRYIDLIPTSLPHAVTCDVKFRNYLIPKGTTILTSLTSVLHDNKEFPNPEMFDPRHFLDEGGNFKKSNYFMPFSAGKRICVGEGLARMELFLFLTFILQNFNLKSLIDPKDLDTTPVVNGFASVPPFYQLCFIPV
Cytochrome P450 1A2 (Homo sapiens), sequence (P05177 whole entry, looked up): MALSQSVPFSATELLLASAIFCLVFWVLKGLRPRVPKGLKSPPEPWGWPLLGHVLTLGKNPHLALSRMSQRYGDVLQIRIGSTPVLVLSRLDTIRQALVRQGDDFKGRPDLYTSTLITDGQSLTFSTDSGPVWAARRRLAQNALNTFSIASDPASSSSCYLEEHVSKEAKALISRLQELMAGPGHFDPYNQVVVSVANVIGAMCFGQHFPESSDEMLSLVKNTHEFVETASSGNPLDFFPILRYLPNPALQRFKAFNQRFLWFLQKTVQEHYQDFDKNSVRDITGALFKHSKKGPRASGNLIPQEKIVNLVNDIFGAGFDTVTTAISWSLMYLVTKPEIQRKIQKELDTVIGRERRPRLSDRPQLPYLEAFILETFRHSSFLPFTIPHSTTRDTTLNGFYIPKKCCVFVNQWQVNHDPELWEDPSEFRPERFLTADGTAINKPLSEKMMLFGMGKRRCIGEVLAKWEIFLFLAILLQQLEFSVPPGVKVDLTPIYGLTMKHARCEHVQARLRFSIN
Cytochrome P450 2D6 (Homo sapiens), sequence (P10635 whole entry, looked up): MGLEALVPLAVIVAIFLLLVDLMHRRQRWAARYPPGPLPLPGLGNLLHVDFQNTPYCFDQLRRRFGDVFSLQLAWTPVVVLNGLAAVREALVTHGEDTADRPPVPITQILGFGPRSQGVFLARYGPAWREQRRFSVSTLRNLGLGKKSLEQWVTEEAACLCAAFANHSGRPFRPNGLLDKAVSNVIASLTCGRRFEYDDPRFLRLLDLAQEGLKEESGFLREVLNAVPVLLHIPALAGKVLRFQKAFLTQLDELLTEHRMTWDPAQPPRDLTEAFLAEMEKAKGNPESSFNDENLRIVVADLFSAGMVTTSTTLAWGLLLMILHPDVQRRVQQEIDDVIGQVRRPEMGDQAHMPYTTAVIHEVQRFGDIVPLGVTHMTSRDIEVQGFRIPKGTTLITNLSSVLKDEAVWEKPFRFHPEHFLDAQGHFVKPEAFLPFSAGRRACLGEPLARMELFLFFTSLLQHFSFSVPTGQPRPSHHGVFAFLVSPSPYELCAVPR

Turning to `CC(O)(CS(=O)(=O)c1ccc(F)cc1)C(=O)Nc1ccc(C#N)c(C(F)(F)F)c1` (centres undefined), the Potency in assay [1] is 332 nM (active); in assay [2], 3320 nM (active); in [3] it was 166 nM (active); in [4], 743 nM (active); in assay [5], 4180 nM (active); in assay [6], 418 nM (active). Further, the Potency in assay [7] was 590 nM (active). Further, the Potency entry in [8] and in assay [9] was “inactive” each time.
Turning to `COc1ccc2c(c1OC)CN1CCc3cc4c(cc3C1C2)OCO4` (centres undefined), the Potency result in assay [10], in [2], in assay [12] and in assay [9] was “inactive” each time. The viability (commonly a read-out of living cells in per cent, often relative to untreated cells) in assay [11] is 104%. Moreover, the Potency was 14800 nM (active) in assay [3], 5900 nM (active) in assay [4], 2090 nM (active) in [5] and 16600 nM (active) in assay [7].
`CNCC(O)c1ccc(O)cc1` (centres undefined): the Potency result in [13], in assay [10], in assay [2], in assay [3], in assay [6] and in assay [12] was “inactive” in each case. For the same compound, the Potency entry in [8] and in assay [9] was “inactive” throughout.
With `Fc1ccc(C(OCCN2CCN(CCCc3ccccc3)CC2)c2ccc(F)cc2)cc1`, the Potency in assay [13] was 23500 nM (active); in assay [1], 13200 nM (active); in assay [2] it was 16600 nM (active); in assay [11], 23500 nM (active); in assay [3], 7430 nM (active); in [4] it was 9350 nM (active). For the same compound, the Potency is 13200 nM (active) in assay [6]; 10500 nM (active) in assay [7]; 23500 nM (active) in assay [12]; 11800 nM (active) in [8]; 13200 nM (active) in assay [9].
As for `C[C@@H]1O[C@@H](O[C@H]2C[C@@H](O)[C@]3(CO)[C@H]4[C@H](O)C[C@]5(C)[C@@H](C6=CC(=O)OC6)CC[C@]5(O)[C@@H]4CC[C@]3(O)C2)[C@H](O)[C@H](O)[C@H]1O`, the Potency was 20.9 nM (active) in assay [13]; 59 nM (active) in assay [10]; 23.5 nM (active) in [1]; 59 nM (active) in assay [11]; 7.4 nM (active) in assay [3]; 16.6 nM (active) in assay [4]. Besides, the Potency was 11.8 nM (active) in [5]; 33.2 nM (active) in [6]; 18.7 nM (active) in [7]; 93.5 nM (active) in [8]; 20.9 nM (active) in [9].
`CN(C)CCN(C)CCc1ccc(Cl)c(Cl)c1`: the Potency entry in assay [13], in assay [1], in assay [2], in assay [3], in assay [4] and in assay [5] was “inactive” each time. Besides, the Potency entry in assay [12], in assay [8] and in [9] was “inactive” each time.
Take `Cc1cccc(C)c1NC(=O)CN1CCCC1=O`: the Potency entry in assay [13], in [10], in [1], in assay [6], in assay [7] and in assay [12] was “inactive” throughout. The Potency result in assay [8] and in [9] was “inactive” in each case. For the same compound, the viability in [11] was 118%.
As to `O=c1[nH]c2ccccc2n1CCCN1CCC(n2c(=O)[nH]c3cc(Cl)ccc32)CC1`, the Potency entry in assay [13], in assay [2] and in [12] was “inactive” each time. Besides, the viability in assay [11] was 125%. Besides, the Potency in assay [4] is 13200 nM (active); in assay [7], 2960 nM (active).
Turning to `C[C@@H]1[C@@H](CC(C[C@H]2O[C@@H]3O[C@]4(C)CC[C@@H]5[C@H](C)CC[C@@H]([C@H]2C)[C@@]35OO4)C[S+](=O)([O-])c2ccc(COC(=O)N(C)C)cc2)O[C@@H]2O[C@]3(C)CC[C@H]4[C@H](C)CC[C@@H]1[C@@]24OO3` (some centres undefined), the Potency is 209 nM (active) in assay [13]; 74.3 nM (active) in [10]; 209 nM (active) in [1]; 372 nM (active) in assay [2]; 166 nM (active) in assay [11]; 296 nM (active) in [3]. The Potency was 372 nM (active) in assay [4]; 187 nM (active) in [5]; 264 nM (active) in [6]; 418 nM (active) in [7]; 148 nM (active) in assay [8]; 264 nM (active) in [9].
`O=C1CC[C@@]2(O)[C@H]3Cc4ccc(O)c5c4[C@@]2(CCN3CC2CC2)[C@H]1O5`: the Potency entry in assay [13], in assay [10], in [3], in assay [5], in [6] and in assay [7] was “inactive” each time. The Potency entry in assay [12], in [8] and in [9] was “inactive” in each case. The Potency in assay [2] is 7430 nM (active). Moreover, the viability in [11] is 110%.
As for `CC(C)=CCOc1c2occc2cc2ccc(=O)oc12`, the Potency in [14] was 1780 nM (active); in [15], 12600 nM (active); in [17] it was 1260 nM (active). Also, the outcome in [16], in [18] and in assay [20] was inactive. Also, in assay [19], the max response was 2.08%.
For the compound `Cc1sc2c(c1C)C(c1ccc(Cl)cc1)=N[C@@H](CC(=O)OC(C)(C)C)c1nnc(C)n1-2`, the Potency in [13] is 235 nM (active); in [10], 235 nM (active); in [1], 132 nM (active); in assay [2] it was 74.3 nM (active); in assay [11], 372 nM (active); in [3], 187 nM (active). The Potency in [4] was 83.3 nM (active); in assay [5], 662 nM (active); in [6], 1180 nM (active); in [7], 2960 nM (active); in assay [8], 59 nM (active); in assay [9] it was 105 nM (active).
For the compound `C#CCN(C)[C@H](C)Cc1ccccc1`, the Potency result in assay [10], in assay [2], in [3], in assay [6] and in assay [12] was “inactive” throughout. The Potency in [11] is 16600 nM (active).
For `C=C(C)[C@H]1Cc2c(ccc3c2O[C@@H]2COc4cc(OC)c(OC)cc4[C@@H]2C3=O)O1`, the Potency in assay [1] is 833 nM (active); in [2] it was 7430 nM (active); in [3], 264 nM (active); in assay [4], 166 nM (active); in assay [5], 332 nM (active); in [6] it was 372 nM (active). Further, the Potency in assay [12] is 4690 nM (active); in [8] it was 332 nM (active).
On to `CN(C)[C@@H]1C(=O)C(C(N)=O)=C(O)[C@@]2(O)C(=O)C3=C(O)c4c(O)cccc4[C@@](C)(O)[C@H]3C[C@@H]12`, for which the Potency result in assay [3], in [6], in assay [7], in [8] and in assay [9] was “inactive” each time. Besides, the Potency in [12] was 16600 nM (active).

Values taken from PubChem BioAssay (NCATS).
